# a7 integrin act = activates integrin-mediated alleviation for muscular dystrophy. alpha7betagal myoblasts, beta-gal FDG fluorescence, 48 h. Potency, µM (highest dose often 38.3 µM), inactives show top-dose activation, usual class: activators. 0.064% of 350,000 active. AID 624291;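 further: potency means the concentration at half of the fitted maximal effect; 100% = response of the positive control SU9516; nearly all actives have a fitted effect of over 60% in size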
#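 alpha7betagal+/- myoblasts (passage 13, 250/well) treated 48 h at 37C with compounds at 1:260 dilution of DMSO stock. Lysed, then beta-galactosidase activity read as FDG fluorescence (ex 480/em 540) after 30 min, with pre-read for autofluorescence.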
# PKM2 act = PKM2 (human) enzyme activation; purified PKM2, Kinase-Glo ATP luminescence, activation; response scale: 0% is enzyme alone, no compound; Potency, µM (highest dose often 57.5 µM), for inactives: at the top dose activation, hits mostly activators; 0.34% of 260,000 active; AID 1631; further: potency means the concentration at half of the fitted maximal effect; on the % scale 0 is the no-effect control and ±100 the full control effect; nearly all actives have a fitted effect of over 55% in size
# Target sequence (P14618 whole entry, looked up): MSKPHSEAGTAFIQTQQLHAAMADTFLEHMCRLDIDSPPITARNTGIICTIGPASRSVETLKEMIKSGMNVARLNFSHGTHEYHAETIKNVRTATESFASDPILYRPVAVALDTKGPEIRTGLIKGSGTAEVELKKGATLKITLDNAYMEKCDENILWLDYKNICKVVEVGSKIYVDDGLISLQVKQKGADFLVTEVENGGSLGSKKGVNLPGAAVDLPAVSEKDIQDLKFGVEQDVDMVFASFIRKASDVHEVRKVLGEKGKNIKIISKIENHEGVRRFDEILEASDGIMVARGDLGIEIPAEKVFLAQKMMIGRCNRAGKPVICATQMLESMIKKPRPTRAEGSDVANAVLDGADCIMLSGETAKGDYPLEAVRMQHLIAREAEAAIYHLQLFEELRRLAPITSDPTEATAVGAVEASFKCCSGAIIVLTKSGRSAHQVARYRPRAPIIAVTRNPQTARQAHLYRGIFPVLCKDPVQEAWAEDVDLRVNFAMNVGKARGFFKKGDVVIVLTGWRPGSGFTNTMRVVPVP
#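 Kinase-Glo luminescence reports ATP generated from ADP (0.1 mM) and PEP (0.5 mM) by purified hPK-M2 after 1 h at room temperature, pH 7.2 imidazole buffer; intermediate enzyme activity allows detecting inhibitors and activators.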
# ClpP mod = qHTS Assay for Activators of ClpP; ATP-dependent Clp protease proteolytic subunit (Bacillus subtilis (strain 168)), P80244; purified B. subtilis ClpP, FRET peptide cleavage, 20 min; Potency, µM (doses to about 57.5 µM), without a hit: at the highest dose activity change, negative = active; 1.9% of 340,000 active; active means well fitted falling curve with a large enough effect; inconclusive means small, poorly fitted or top-dose-only effect; inactive means no such curve, though single readings can be large or run the other way; further: potency means the concentration at half of the fitted maximal effect; the source files actives as falling curves though it sought activators and does not explain the sign; nearly all actives have a fitted effect of over 65% in size
# Target sequence (P80244 whole entry, looked up): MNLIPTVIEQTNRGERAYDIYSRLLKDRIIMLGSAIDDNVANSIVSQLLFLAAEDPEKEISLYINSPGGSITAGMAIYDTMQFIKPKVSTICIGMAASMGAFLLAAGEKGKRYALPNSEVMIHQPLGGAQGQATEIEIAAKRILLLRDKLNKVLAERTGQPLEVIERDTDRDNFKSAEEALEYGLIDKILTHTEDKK
#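 ClpP 10 microg/mL final, pH 8 Tris/KCl buffer with BSA, glycerol, Tween-20; compound pinned in; FRET-FV substrate; RT 20 min; Ex320/Em430; ΔFRET vs ADEP 5.8 microM, DMSO, no enzyme.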
# IL-2 act = activators of IL-2; IL-2 activation reporter assay, cell-based qHTS; stimulated with anti-CD3/CD4/CD28 beads; in transgenic mouse T cells; activation, % (series mostly up to about 46 µM); 0.065% of 360,000 active; in the data active means activation above about 50%; inconclusive means mostly about 30% to 49%; further: 0% is about no effect
#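 Unstimulated transgenic mouse T cells, 750 per well, received compound and, after 60 minutes, anti-CD3/anti-CD4 bead plus anti-CD28 stimulation. EGFP and DsRed were quantified after 18 hours.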
# Pin1 inh = inhibitors of human Pin1; Pin1 FP peptide displacement, HiFluor488, 10 min; Potency, µM (highest dose often 115 µM), inactives show at the highest dose activity, negative = inhibition, hits mostly inhibitors; AID 504891; 0.009% of 390,000 active; active means well fitted inhibition curve with a large enough effect in the polarisation, with a control signal flat, not every such curve was filed as active; inconclusive means small, poorly fitted or top-dose-only effect, or effect the other way, or a change in a side signal; inactive means no such curve, though single readings can be large or run the other way; the % refers to the polarisation; further: potency means the concentration at half of the fitted maximal effect; on the % scale 0 is the no-effect control and ±100 the full control effect
# USP2a inh = blocks human ubiquitin-specific protease USP2a; O75604; USP2 core, Ub-CHOP2 coupled fluorogenic reporter, 485/531; Potency, µM (highest dose often 38.3 µM), for inactives: at the highest dose activity change, negative = inhibition, hits mostly inhibitors; 0.01% of 330,000 active;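 further: potency means the concentration at half of the fitted maximal effect; plate controls were DMSO wells for no effect and full inhibition by NEM control for full effect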
#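 USP2 core (10nM final) preincubated 30min RT with compound in 20mM Tris-HCl pH 8.0, 2mM CaCl2, 2mM beta-mercaptoethanol, 0.05% CHAPS; 25nM Ub-CHOP2 plus 25nM reporter substrate added, fluorescence (Ex485/Em531) read after 60min.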
# * hit, by the source's call; ? = inconclusive; / = no result shown; [ ] = dose if it differs, or a comment. Sampled rows, rich in hits. Any-hit rate of the full collection: about 1.9%. Unless noted, the call rests on the fitted dose curve; in most records, active means well fitted curve in the direction sought with a large enough effect; inconclusive means small, poorly fitted or top-dose-only effect, or another doubt; inactive means no such curve, though single readings can be large; an effect the other way counts as inactive or inconclusive.
SMILES,a7 integrin act,PKM2 act,ClpP mod,IL-2 act,Pin1 inh,USP2a inh
O=S(=O)(Cc1ccccc1)N1CCN(c2nc(-c3cccs3)nc3ccccc23)CC1,/,/,4%,/,6%,/
COc1ccc(N(C(C)=O)C2SC(=O)N(c3ccccc3)C2=O)cc1 (stereo unspecified),/,/,3%,/,-5%,/
CCOC(=O)c1cccc(NC(=O)c2ccc3c(c2)OCO3)c1,-22%,-6%,-8%,0,2%,3%
O=C(CSc1cccc2cccnc12)Nc1ccc(S(=O)(=O)N2CCOCC2)cc1,-72%,25µM*,/,-1,0%,-1%
CC(NC(=O)c1ccccc1O)c1ccccc1 (stereo unspecified),5%,4%,16µM*,-2,-9%,2%
CC(=O)/C(=N/Nc1ccc(Br)cc1)Sc1cccc2cccnc12,16%,-25%,-2%,0,6%,3%
O=C(O)CCCNc1ccc(S(=O)(=O)Nc2ccccc2C(=O)O)cc1C(=O)O,17%,-27%,16µM*,-2,?,2%
COc1ccc(N=c2nc(-c3ccc(C)cc3)n(-c3ccccc3)s2)cc1,/,/,-1%,/,0%,/
N#Cc1nc(Nc2cccc(C(F)(F)F)c2)nc(NC2CCCC2)n1,/,/,/,/,8%,/
CC(C)(C)n1nnnc1CN(Cc1ccco1)Cc1cc2cc3c(cc2[nH]c1=O)OCO3,-52%,2%,28µM*,1,?,-1%
Cc1cc(C)n(-c2nc(NCCO)c3c4c(sc3n2)CCCC4)n1,-6%,1%,-23%,0,-3%,0%
CCOC(=O)c1cc(-c2cccs2)nc2onc(C)c12,32%,2%,32µM*,2,1%,4%
O=[S+]1([O-])N=C(Oc2cccnc2)c2ccccc21,/,/,/,/,2%,/
Cc1oc(CC(C)C)cc1C(=O)Nc1cccc2ccccc12,1%,0%,-8%,0,?,0%
O=C(Nc1ccc(-c2nc3ccccc3o2)cc1)c1ccc(N2C(=O)C3C4C=CC(C4)C3C2=O)cc1 (stereo unspecified),19%,-9%,3.2µM*,3,3%,4%
N#Cc1c(Cl)cccc1Oc1ccc([S+](=O)([O-])N2CCN([S+](=O)([O-])c3c(F)cccc3F)CC2)cc1,/,/,/,/,18%,/
CCc1nc(NCCN)c(C#N)c2c1CSC(C)(C)C2,-32%,-12%,22µM*,0,8%,-5%
Cc1ccc(C(=O)c2oc3ccccc3c2NC(=O)COc2ccccc2Cl)cc1,/,/,-1%,/,-9%,/
CCN(CC)S(=O)(=O)c1ccc(C)c(NC(=O)COc2ccc3c(C)cc(=O)oc3c2)c1,-29%,-1%,25µM*,0,0%,2%
COc1ccc(-c2noc(-c3cccs3)n2)cc1OC,3%,-1%,/,-3,-1%,2%
O=C(Nc1ccc2oc(-c3cccc4ccccc34)nc2c1)c1ncn[nH]1,-10%,-3%,32µM*,0,?,1%
O=C(CCN1C(=O)/C(=C/C=C/c2ccccc2)SC1=S)Nc1ccccn1,20%,0%,-7%,-1,?,-5%
CNc1nn(-c2cccc(Cl)c2)nc1N,5%,-6%,32µM*,-2,24%,2%
Nc1cc(C(=O)OCC(=O)NC(c2ccccc2)c2ccccc2)ccc1Cl,12%,-6%,25µM*,0,-4%,-2%
Cc1ccc(S(=O)(=O)N2CCN(c3nc(-c4ccnnc4)nc4ccccc34)CC2)cc1,/,/,-6%,/,3%,/
SMILES,a7 integrin act,PKM2 act,ClpP mod,IL-2 act,Pin1 inh,USP2a inh
O=C(CCNS(=O)(=O)c1ccc(Br)cc1)NCC(c1cccs1)N1CCOCC1 (stereo unspecified),14%,/,-2%,-4,/,/
CCN(CC)S(=O)(=O)c1ccc(C(=O)NCCN2C(=O)S/C(=C\c3cccnc3)C2=O)cc1,?,24%,-3%,2,-2%,3%
COc1ccc2c(c1)c(/C=C/c1cc[n+](C)cc1)cn2C,23%,/,-3%,238*,?,20%
CCN1CCc2c(C#N)c(N3CCOCC3)nc(NCCO)c2C1,9%,8%,8.9µM*,-1,?,2%
O=C(COC(=O)c1cccc2ccccc12)Nc1ncc(C(F)(F)F)cc1Cl,13%,-3%,35µM*,-4,28%,-7%
CCCCn1c(=NC(=O)c2ccc3c(c2)OCO3)c(C#N)cc2c(=O)n3cccc(C)c3nc21,-8%,2%,32µM*,0,1%,-1%
CCOC(=O)CSc1nc(C)c2cc(OC)ccc2n1,8%,2%,14µM*,0,24%,2%
Cc1[nH]c2ccccc2c1/C=C/c1ccnc2ccccc12,/,/,2%,/,/,/
Cc1ccccc1NC(=O)c1sc2nc(N3CCOCC3)c3c(c2c1N)CCCC3,1%,/,4%,1,2%,0%
CCOC(=O)c1[nH]c2ccc(OC)cc2c1NC(=O)CN1CCSCC1,-11%,-2%,13µM*,-2,-2%,?
O=C(NCc1nnc(-c2cc3ccccc3[nH]2)o1)c1ccccc1,/,/,/,/,3%,/
COC(=O)c1cn(NC(=O)/C=C/c2cc(OC)ccc2OC)c(=O)c2ccccc12,15%,0%,28µM*,1,0%,1%
CCCCCCc1ccc(-c2ncc(N)cn2)cc1,-14%,2%,32µM*,-3,-3%,-12%
Cc1nc(SCC(=O)Nc2ccc3c(c2)OCCO3)nc(C)c1C,0%,-3%,20µM*,0,-6%,4%
COc1cccc(C(=O)N(Cc2cc3cc(C)ccc3[nH]c2=O)CC2CCCO2)c1 (stereo unspecified),5%,8%,32µM*,-1,-4%,2%
Cc1ccc(-c2onc(C)c2C)cc1S(=O)(=O)Nc1cccc(Cl)c1C,/,/,1%,/,14%,/
COc1ccc(-c2ccnc3nc(/N=C/N(C)C)nn23)cc1,13%,-7%,/,2,-2%,3%
C=C(C)C(=O)Nc1cccc(C2=NOC3(C2)C[C@@H](C(N)=O)N(C(=O)/C=C/C=C/C)C3)c1 (stereo partly specified),0%,13µM*,2%,0,/,-1%
O=C(NCCc1ccccc1)c1ccccc1NS(=O)(=O)N1CCCC1,-24%,1%,14µM*,-1,8%,3%
CCOC(=O)c1c(NC(=O)CSc2cn(CCNC(=O)c3ccccc3OC)c3ccccc23)sc2c1CCC2,/,/,-9%,/,?,/
